This is one part of a sample in which hits are shown more often than they occur.
Pf Dd2 growth: blocks in vitro growth of P. falciparum Dd2; P. falciparum Dd2 growth, SYBR Green, 72 h; Potency, µM (highest dose often 28.9 µM), inactives show at the highest dose activity, negative = inhibition, most hits filed as inhibitors; hit rate 4.3% among 120,000; AID 1347417; active = well fitted inhibition curve with a large enough effect;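 note: plate controls were DMSO vehicle for no effect and reference drug for full effect; nearly all actives have a fitted effect of over 65% in size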
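Readout: SYBR Green fluorescence, 485 nm excitation, 535 nm emission, after ~16 h lysis at 37C. Before that, Dd2-infected red cells (2.5% hematocrit) grew 72 h with compound, 29 uM top final concentration.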
Numbers without * were called inactive; i = inactive; [ ] = dose if it differs, or a comment. Potency is the fitted concentration of half-maximal effect.

SMILES | Pf Dd2 growth
CC(=O)N(Cc1cccnc1)c1nc2c(C)c(C)ccc2s1 | i
COc1cccc(C(=O)N2CCC3(CC2)NC(=O)N(Cc2ccccc2)C3=O)c1OC | 8.91µM*
Cn1nc(C(=O)N2CCOCC(O)(CN3CCCC3)C2)ccc1=O (stereo not drawn) | 1.7%
CCc1ccccc1NC(=O)c1c(NC(=O)c2ccccc2)sc2c1CCCC2 | 41.7%
c1ccc(-c2ccc(CN3CCCC3)cc2)c(CN2CCOCC2)c1 | 8.91µM*
CCOc1ccccc1CNC(=O)C1CCN(c2nnc(C)c3c(C)n(-c4ccc(C)cc4)nc23)CC1 | 7.08µM*
CCC(=O)N(C1CCOCC1)C1CCN(S(=O)(=O)c2cccnc2)CC1 | -15.7%
COCCNC(=O)C1(C)CN(Cc2ccccc2)Cc2ccc(Nc3ccccc3)nc21 (stereo not drawn) | -0.4%[44.1 µM]
COc1ccccc1Nc1ccnc(N2CC3CCC(C2)N3CC(F)(F)F)n1 | -25.5%
CCN1c2cc(C(=O)N3CCN(c4ccc(C)cc4)CC3)ccc2C(=O)N2CCCCC21 (stereo not drawn) | i
CN(C)C(=O)c1cn(C2CNC2)nn1 | 29.0%
Cc1ccc(-c2nnc(C3CN(C(=O)c4n[nH]c5ccccc45)CC34CCOCC4)o2)cc1 (stereo not drawn) | 8.91µM*
CCN(CCNC(=O)C1Cn2cccc2C(=O)N1)Cc1ccccc1 (stereo not drawn) | i
COc1ccc(O[C@H]2COCCN(C(=O)N3CCOCC3)C2)cc1 | -8.4%[44.1 µM]
Cc1ccc(OC2(C(=O)NCC3COc4ccccc4O3)CCNCC2)cc1 (stereo not drawn) | -26.9%
CC(C)NC[C@H]1O[C@@H](CO)[C@@H](O)[C@H]1N1CCN(c2ccccn2)CC1 | -8.1%
Cc1noc(-c2ccn3c(CNC(=O)c4ccc(C)c(F)c4)nnc3c2)n1 | i
O=C(c1ccccc1)N1CCCC(c2nn(-c3ccc(Cl)cc3)c(=O)[nH]2)C1 (stereo not drawn) | i
CCC(C)NC(=O)C(NC(=O)c1ccccc1)C1CCN(C(=O)c2ccc(Cl)cc2)CC1 (stereo not drawn) | i
FC(F)(F)CN1C2CCC1CN(c1nnc(Cl)c3ccccc13)C2 | 0.708µM*
O=c1c2c(nc3cc(-c4ccccc4)[nH]n13)CN(S(=O)(=O)c1cccs1)CC2 | i
CC(C)C[C@@H]1N[C@H](C(=O)NCCN(C)C)Cc2cn(Cc3ccncc3)c3cccc1c23 | 12.6µM*
C[S+](=O)([O-])NCCn1ccc2cc(OC3CCN(c4ncc(F)cn4)CC3)cnc21 | i
Cn1c(CN2CCN(c3cnccn3)CC2)nnc1C1CC(N)C1 (stereo not drawn) | -3.8%
CC(C)CNc1ccc2c(n1)C(C)(C(=O)NC1CC1)CN(Cc1ccccc1)C2 (stereo not drawn) | -18.8%[44.1 µM]
SMILES | Pf Dd2 growth
COc1ccc([C@@H]2CN(C(=O)c3sccc3C)[C@@H]3C4CCN(CC4)[C@@H]32)cc1 | 10µM*
CCN(CC)CCNC(=O)c1cc(-c2ccc(Br)s2)nc2ccccc12 | 11.2µM*
O[C@H]1CC[C@@H](Cc2cc(-c3ccccc3)on2)O[C@@H]1CNC1CCCCC1 | 4.47µM*
Cc1cc(C(=O)N2CCCC(c3nc(-c4cccnc4)no3)CCNC(=O)CC2)n(C)n1 (stereo not drawn) | 3.2%
COCc1cc(C[C@@H]2CC[C@H](O)[C@@H](CNCc3cccc(OC)c3)O2)no1 | -2.7%[44.1 µM]
CS(=O)(=O)N1CCCN(C(=O)CCCc2ccccc2)CCNC(=O)CC1c1ccccc1 (stereo not drawn) | -20.2%
O=C(c1ccco1)N(Cc1cccnc1)c1nc2c(F)cccc2s1 | i
COc1ccccc1NC(=O)CN1CCC(O)(c2ccc(C)cn2)CC1 | -8.1%
O=c1c2c(CO)c(-c3ccc(F)cc3)nn2ccn1Cc1cccc(F)c1 | -19.5%
COc1ncc(-c2n[nH]c3c2CC(=O)N(c2ccccc2)C3)cn1 | 14.0%[44.1 µM]
Cc1ccccc1Cn1c2ccccc2c2cnn(CC(=O)NC3CCCCCC3)c(=O)c21 | 11.8%
O=[S+]([O-])(Nc1ccccc1)c1ccc2c(c1)OCCN(Cc1ccncc1F)C2 | 5.01µM*
CCOC(=O)c1ccc(NC(=O)C2CCCN(c3ncnc4onc(-c5ccc(F)cc5)c34)C2)cc1 (stereo not drawn) | 8.91µM*
Fc1ccc(-c2nc(Nc3cccc(C(F)(F)F)c3)nc3c2COc2ccccc2-3)cc1 | 10µM*
CN(C)S(=O)(=O)N1CCCC1C(=O)Nc1ccc(-c2cccc(F)c2)cc1 (stereo not drawn) | -5.6%
CCCCCn1c(-c2cccc(C)c2)nc2ccccc21 | -7.8%
Cc1nc(-c2ccco2)cc([C@H]2CN3CC[C@H]2C[C@@H]3CNCC2CCCCC2)n1 | 3.16µM*
Cc1ccc(CNC(=O)N2CC(n3cc(C(=O)NCC4CC4)nn3)C2)cc1 | 22.7%
FC(F)(F)CN1C2CCC1CN(c1nccc(Nc3ccccc3Cl)n1)C2 | 8.91µM*
Cc1ccc(CNC(=O)N2CCC(c3noc(-c4cccnc4)n3)C2)cc1 (stereo not drawn) | i[5.79 µM]
O=C(CCS(=O)(=O)c1ccccc1)N(Cc1cccnc1)c1nc2ccc(Cl)cc2s1 | 45.8%
Oc1cccc(-c2cc(C[C@@H]3CC[C@H](O)[C@@H](CNC4CCC4)O3)no2)c1 | 3.6%[44.1 µM]
CCn1ncc(CN(C)C(=O)CC2C(=O)NCCN2C(C)C)c1C (stereo not drawn) | -22.0%
Cc1cc(Cn2cc3c4c(cccc42)[C@H](CC(C)C)N[C@H](C(=O)NCCN2CCOCC2)C3)no1 | -6.4%
CCOc1ccccc1C(=O)N1CCCN(C(=O)C2CC2)c2ccccc21 | i
SMILES | Pf Dd2 growth
O=[S+]([O-])(Nc1cccnc1)c1ccc2c(c1)OCCN(Cc1ccncc1F)C2 | i
Cn1ccnc1CN1C[C@@H](F)[C@@H](OCc2nc3ccc(F)cc3[nH]2)C1 | -6.5%[44.1 µM]
O=C(c1cccnc1)N1CCC(Oc2ccccc2)C1 (stereo not drawn) | -15.8%
COc1ccc(N2CCN(C(=O)Cn3ccn4nc(-c5ccccc5)c(CO)c4c3=O)CC2)cc1 | i
O=C(NCc1ccc(F)cc1)c1cc(-c2cnccc2Cl)c2cccn2n1 | 8.91µM*
CC(C)NC(=O)N1CCN(c2cccc(C=O)c2)C(=O)C1 | 43.8%[44.1 µM]
O=C(Nc1cccc(F)c1)C1CCN(C(=O)c2ncn3c2COC(c2ccccc2)C3)CC1 (stereo not drawn) | -3.1%
O=C(C1CC=CC1)N1CCN(C(=O)N2CC3CC(C2)[C@H]2CCCC(=O)N2C3)CC1 (stereo partly drawn) | -7.0%
Cc1ccc2nc(N(Cc3cccnc3)C(=O)c3ccc4c(c3)OCCO4)sc2c1 | i
Cc1c(F)cccc1NC(=O)N1CCCC(c2noc(COc3ccccc3)n2)C1 (stereo not drawn) | -86.4%
COc1ccccc1C(=O)N1CCC(c2c[nH]c3ccccc23)(c2c[nH]c3ccccc23)CC1 | 3.55µM*
OCc1cc(CC2(NCc3ccccc3)COC2)no1 | 5.9%[44.1 µM]
CC1(C)C(=O)N(Cc2ccccc2F)[C@H]2CN(Cc3cccnc3)C[C@@H]2[S+]1(=O)[O-] | 20.7%[44.1 µM]
CNC(=O)[C@@H]1CN(C(=O)CCc2ccccc2OC)C[C@H]1COC | 3.6%
O=[S+]([O-])(c1ccccc1)N1CC(Oc2ccc3c(c2)OCO3)C1 | -6.5%
CC(=O)Nc1cccc(C(=O)Nc2cccc(-c3nnc4n3CCCC4)c2)c1 | -5.3%
COCC1CN(C)CC12CCN(Cc1ccc(OC)cc1)CC2 (stereo not drawn) | i
O=C(c1nc2sccn2c1Br)N1CCC(N2CCCCCC2=O)CC1 | -18.3%
Cc1cccc(N2CCN(C(=O)c3ccc4c(c3)N(Cc3cccc(Cl)c3)C(=O)c3ccccc3S4=O)CC2)c1C (stereo not drawn) | -7.5%
O=[N+]([O-])c1ccc(Cl)nc1N1CC2CCC(C1)N2CC(F)(F)F | -24.4%
CCN(CC)c1ncccc1CNC(=O)C1CCOC1 (stereo not drawn) | i

Bioassay records as filed in PubChem.
